The structures appear in SMILES notation. Results filed as inconclusive are left out. Entries that show only a call come without a potency. The source made the active and inactive calls. Calls come from the whole dose curve; as a rule, active = well fitted inhibition curve with a large enough effect; inconclusive = small, poorly fitted or top-dose-only effect; inactive = flat fitted curve, though single readings scatter.
Potency is the fitted concentration of half-maximal effect.

One assay relates to DFO2036. Description: qHTS profiling for inhibitors of Plasmodium falciparum proliferation (AID 504749). Note: nearly all actives have a fitted effect of over 60% in size. The settings on record: P. falciparum in erythrocytes, SYBR Green DNA, 72 h; series mostly up to 28.7 µM. The gist of the method:
(§1)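 Each compound contacts P. falciparum-infected red blood cells for 72 h at 37 C; lysis buffer (Tris, EDTA, saponin, Triton X, SYBR Green I) is added and fluorescence measured next morning; values normalized to controls.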
(qHTS replaces the single test concentration by a dilution series.)
With `S=C=Nc1ccc(N=C=S)cc1`, the Potency entry was “inactive”.

As for `N=C(N)n1cccn1`, the Potency result is “inactive”.

`Cc1cccc(C)c1NC(=O)NC1=CCCN1C`: the Potency result is “inactive”.

Turning to `Cc1cc(-c2ccc(N=Nc3ccc4c(S(=O)(=O)O)cc(S(=O)(=O)O)c(N)c4c3O)c(C)c2)ccc1N=Nc1ccc2c(S(=O)(=O)O)cc(S(=O)(=O)O)c(N)c2c1O`, the Potency result was “inactive”.

`O=P(O)(O)O`: the Potency entry is “inactive”.

Regarding `CN(CCO)CC(O)Cn1cnc2c1c(=O)n(C)c(=O)n2C` (stereo not drawn) (tested in a mixture with another compound), the Potency entry was “inactive”.

With `O=C(O)Cc1cc(I)c(Oc2ccc(O)c(I)c2)c(I)c1`, the Potency entry was “inactive”.

As to `COC1=C(OC)C(=O)C(C/C=C(\C)CC/C=C(\C)CC/C=C(\C)CC/C=C(\C)CC/C=C(\C)CC/C=C(\C)CC/C=C(\C)CC/C=C(\C)CC/C=C(\C)CCC=C(C)C)=C(C)C1=O`, the Potency entry was “inactive”.

For `CN=C1C=CC(=C(c2ccc(N(C)C)cc2)c2ccc(N(C)C)cc2)C=C1`, the Potency is 398 nM (active).

In the case of `CCOc1ccc(S(=O)(=O)O)c2cccnc12`, the Potency result is “inactive”.

As to `FC(F)(F)COCC(F)(F)F`, the Potency entry was “inactive”.

Consider `O=C(O)[C@H]1C(=CCO)O[C@H]2CC(=O)N12`, for which the Potency result is “inactive”.

Take `CC1CC(O)CC(C)(C)C1` (stereo not drawn): the Potency result was “inactive”.

On to `Cc1ncc(C[n+]2csc(CCOP(=O)(O)O)c2C)c(N)n1`, for which the Potency entry was “inactive”.

On to `CCCCO`, for which the Potency entry is “inactive”.

For `CCOC(=S)SSC(=S)OCC`, the Potency result is “inactive”.

Turning to `N[C@H](CC(=O)O)C(=O)O`, the Potency entry is “inactive”.

As to `CCC(C(=O)NC(N)=O)c1ccccc1` (stereo not drawn), the Potency result is “inactive”.

With `CCN(CC)CCOC(=O)c1cccnc1`, the Potency entry was “inactive”.

For `NC(=S)NS(=O)(=O)c1ccc(N)cc1`, the Potency result is “inactive”.

In the case of `COc1cc2c(cc1OC)[C@@H](Cc1cc(OC)c(OC)c(OC)c1)[N+](C)(CCCOC(=O)CC/C=C/CCC(=O)OCCC[N+]1(C)CCc3cc(OC)c(OC)cc3[C@H]1Cc1cc(OC)c(OC)c(OC)c1)CC2` (stereo partly drawn), the Potency entry was “inactive”.

As to `Cc1ncc(COP(=O)(O)O)c(CN)c1O`, the Potency entry is “inactive”.

As to `C[C@H](N)C(=O)N[C@@H](C)P(=O)(O)O`, the Potency result was “inactive”.

In the case of `CO[C@H]1C[C@@H]2CC[C@@H](C)[C@@](O)(O2)C(=O)C(=O)N2CCCC[C@H]2C(=O)O[C@H]([C@H](C)C[C@@H]2CC[C@@H](OC(=O)C(C)(CO)CO)[C@H](OC)C2)CC(=O)[C@H](C)/C=C(\C)[C@@H](O)[C@@H](OC)C(=O)[C@H](C)C[C@H](C)/C=C/C=C/C=C/1C`, the Potency entry is “inactive”.

Regarding `CC1=C(/C=C/C(C)=C/C=C/C(C)=C/C(=O)Oc2c(C)c(C)c3c(c2C)CC[C@@](C)(CCC[C@H](C)CCC[C@H](C)CCCC(C)C)O3)C(C)(C)CCC1`, the Potency result was “inactive”.

In the case of `CCCCCCCCCCCCCC(=O)OCC(COP(=O)([O-])OCC[N+](C)(C)C)OC(=O)CCCCCCCCCCCCC` (stereo not drawn), the Potency entry was “inactive”.

For `CC(C)c1ncc([N+](=O)[O-])n1C`, the Potency result is “inactive”.

For the molecule `NC(=O)[C@@H]1CCCN1C(=O)[C@H](Cc1cnc[nH]1)NC(=O)[C@@H]1CCC(=O)N1`, the Potency result is “inactive”.

`Cc1ccccn1`: the Potency entry is “inactive”.

On to `Nc1nccs1`, for which the Potency entry was “inactive”.

For the molecule `O=C(NCCNCC(O)COc1ccc(O)cc1)N1CCOCC1` (stereo not drawn), the Potency entry was “inactive”.

Consider `CC(C)CCC[C@@H](C)[C@H]1CC[C@H]2[C@@H]3CC=C4C[C@@H](O)CC[C@]4(C)[C@H]3CC[C@]12C`, for which the Potency result is “inactive”.

On to `CS(=O)(=O)OCC(O)C(O)COS(C)(=O)=O` (stereo not drawn), for which the Potency result is “inactive”.

`NCC[C@H](O)C(=O)N[C@@H]1C[C@H](N)[C@@H](O[C@H]2O[C@H](CN)CC[C@H]2N)[C@H](O)[C@H]1O[C@H]1O[C@H](CO)[C@@H](O)[C@H](N)[C@H]1O`: the Potency entry was “inactive”.

With `OCC(O)CO`, the Potency entry was “inactive”.

Turning to `CCOc1ccc(NC(=S)Nc2ccc(OCC)cc2)cc1`, the Potency result is “inactive”.

For the molecule `CCOC(=O)c1cc(-c2ccccc2)nc2ccc(C)cc12`, the Potency entry was “inactive”.

With `OCl`, the Potency result is “inactive”.

For the molecule `CCc1ncnc2cc(OC)c(OC)cc12`, the Potency entry is “inactive”.

For the next assay, the system named is DIV14. The assay is described as above. As to conditions: P. falciparum in erythrocytes, SYBR Green DNA, 72 h; series mostly up to 28.7 µM. Put shortly:
as §1
Take `S=C=Nc1ccc(N=C=S)cc1`: the Potency entry was “inactive”.

`N=C(N)n1cccn1`: the Potency entry was “inactive”.

`Cc1cccc(C)c1NC(=O)NC1=CCCN1C`: the Potency result is “inactive”.

For `Cc1cc(-c2ccc(N=Nc3ccc4c(S(=O)(=O)O)cc(S(=O)(=O)O)c(N)c4c3O)c(C)c2)ccc1N=Nc1ccc2c(S(=O)(=O)O)cc(S(=O)(=O)O)c(N)c2c1O`, the Potency result was “inactive”.

On to `O=P(O)(O)O`, for which the Potency entry is “inactive”.

`CN(CCO)CC(O)Cn1cnc2c1c(=O)n(C)c(=O)n2C` (stereo not drawn) (tested in a mixture with another compound): the Potency entry was “inactive”.

For `O=C(O)Cc1cc(I)c(Oc2ccc(O)c(I)c2)c(I)c1`, the Potency result was “inactive”.

Turning to `COC1=C(OC)C(=O)C(C/C=C(\C)CC/C=C(\C)CC/C=C(\C)CC/C=C(\C)CC/C=C(\C)CC/C=C(\C)CC/C=C(\C)CC/C=C(\C)CC/C=C(\C)CCC=C(C)C)=C(C)C1=O`, the Potency result was “inactive”.

Consider `CN=C1C=CC(=C(c2ccc(N(C)C)cc2)c2ccc(N(C)C)cc2)C=C1`, for which the Potency was 1510 nM (active).

Regarding `CCOc1ccc(S(=O)(=O)O)c2cccnc12`, the Potency entry was “inactive”.

Turning to `FC(F)(F)COCC(F)(F)F`, the Potency entry was “inactive”.

Take `O=C(O)[C@H]1C(=CCO)O[C@H]2CC(=O)N12`: the Potency entry was “inactive”.

`CC1CC(O)CC(C)(C)C1` (stereo not drawn): the Potency entry was “inactive”.

Take `Cc1ncc(C[n+]2csc(CCOP(=O)(O)O)c2C)c(N)n1`: the Potency result was “inactive”.

In the case of `CCCCO`, the Potency entry is “inactive”.

Regarding `CCOC(=S)SSC(=S)OCC`, the Potency result was “inactive”.

As to `N[C@H](CC(=O)O)C(=O)O`, the Potency entry was “inactive”.

`CCC(C(=O)NC(N)=O)c1ccccc1` (stereo not drawn): the Potency result was “inactive”.

On to `CCN(CC)CCOC(=O)c1cccnc1`, for which the Potency result was “inactive”.

For `NC(=S)NS(=O)(=O)c1ccc(N)cc1`, the Potency entry was “inactive”.

`COc1cc2c(cc1OC)[C@@H](Cc1cc(OC)c(OC)c(OC)c1)[N+](C)(CCCOC(=O)CC/C=C/CCC(=O)OCCC[N+]1(C)CCc3cc(OC)c(OC)cc3[C@H]1Cc1cc(OC)c(OC)c(OC)c1)CC2` (stereo partly drawn): the Potency result was “inactive”.

On to `Cc1ncc(COP(=O)(O)O)c(CN)c1O`, for which the Potency result was “inactive”.

In the case of `C[C@H](N)C(=O)N[C@@H](C)P(=O)(O)O`, the Potency result is “inactive”.

`CO[C@H]1C[C@@H]2CC[C@@H](C)[C@@](O)(O2)C(=O)C(=O)N2CCCC[C@H]2C(=O)O[C@H]([C@H](C)C[C@@H]2CC[C@@H](OC(=O)C(C)(CO)CO)[C@H](OC)C2)CC(=O)[C@H](C)/C=C(\C)[C@@H](O)[C@@H](OC)C(=O)[C@H](C)C[C@H](C)/C=C/C=C/C=C/1C`: the Potency result was “inactive”.

Regarding `CC1=C(/C=C/C(C)=C/C=C/C(C)=C/C(=O)Oc2c(C)c(C)c3c(c2C)CC[C@@](C)(CCC[C@H](C)CCC[C@H](C)CCCC(C)C)O3)C(C)(C)CCC1`, the Potency result is “inactive”.

`CCCCCCCCCCCCCC(=O)OCC(COP(=O)([O-])OCC[N+](C)(C)C)OC(=O)CCCCCCCCCCCCC` (stereo not drawn): the Potency entry was “inactive”.

Consider `CC(C)c1ncc([N+](=O)[O-])n1C`, for which the Potency result is “inactive”.

As to `NC(=O)[C@@H]1CCCN1C(=O)[C@H](Cc1cnc[nH]1)NC(=O)[C@@H]1CCC(=O)N1`, the Potency result was “inactive”.

With `Cc1ccccn1`, the Potency result was “inactive”.

`Nc1nccs1`: the Potency entry is “inactive”.

Regarding `O=C(NCCNCC(O)COc1ccc(O)cc1)N1CCOCC1` (stereo not drawn), the Potency result was “inactive”.

With `CC(C)CCC[C@@H](C)[C@H]1CC[C@H]2[C@@H]3CC=C4C[C@@H](O)CC[C@]4(C)[C@H]3CC[C@]12C`, the Potency result is “inactive”.

As to `CS(=O)(=O)OCC(O)C(O)COS(C)(=O)=O` (stereo not drawn), the Potency entry is “inactive”.

As for `NCC[C@H](O)C(=O)N[C@@H]1C[C@H](N)[C@@H](O[C@H]2O[C@H](CN)CC[C@H]2N)[C@H](O)[C@H]1O[C@H]1O[C@H](CO)[C@@H](O)[C@H](N)[C@H]1O`, the Potency result was “inactive”.

As for `OCC(O)CO`, the Potency result is “inactive”.

In the case of `CCOc1ccc(NC(=S)Nc2ccc(OCC)cc2)cc1`, the Potency result was “inactive”.

Turning to `CCOC(=O)c1cc(-c2ccccc2)nc2ccc(C)cc12`, the Potency result is “inactive”.

For the molecule `OCl`, the Potency result is “inactive”.

For the molecule `CCc1ncnc2cc(OC)c(OC)cc12`, the Potency result is “inactive”.

Values taken from PubChem BioAssay (NCATS).
